Data as given in PubChem BioAssay (NCI).
Compounds without any hit were thinned out: in the full panel of roughly 83,000, 20% have a hit.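 Method: cells in 96-well plates; compound added at one concentration; 48 h incubation; percent growth measured; values under 10 scored active.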 Unmarked numbers belong to inactive results. Calls of active or inactive are those of the source.

Tested on: COLO 205 colon
Test: NCI-60 one-dose screen, 48 h (100 = growth as untreated, 0 = no growth, -100 = all killed)
Settings: 10 µM unless noted

SMILES | growth
Cc1cccc(NC(=O)[C@]23CCC(C)(C)CC2C2=CCC4[C@@]5(C)C[C@@H](O)[C@H](O)[C@@](C)(CO)C5CC[C@@]4(C)[C@]2(C)CC3)c1 (stereo partly drawn) | -31.7% (active)
CC(=O)Nc1ccc(-n2cnc3ccc(-c4ccc(O)cc4)cc32)cc1 | 123%
NC(=S)Nc1cccc(NC(N)=S)c1 | 137%
O=C(/C=C/c1ccc(O)c(O)c1)NC1CCOC1O (stereo not drawn) | 105%
CCN1C(=O)/C(=N\N=C(/C)c2ccc3c(c2)Nc2ccccc2S3)c2cc(Cl)ccc21 | 89.8%
S=C(NCCc1ccccc1)Nc1ccc(OCc2nc3ccccc3[nH]2)cc1 | 109%
COc1ccc(-c2nc(SC(C)C)nc(NCCc3c[nH]c4ccccc34)c2C#N)cc1 | 45.7%
S=C(Nc1ccccc1)Nc1ccc(OCc2nc3ccccc3[nH]2)cc1 | 32.9%
CC1(C)CC[C@]2(C(=O)Nc3ccc(Br)cc3)CC[C@]3(C)C(=CCC4[C@@]5(C)C[C@@H](O)[C@H](O)[C@@](C)(CO)C5CC[C@]43C)C2C1 (stereo partly drawn) | -74.1% (active)
CC12CC[C@@H]3[C@]4(C)COC(c5c(F)cccc5F)O[C@@H]4CC[C@@]3(C)[C@@H]1CC(C1=CCOC1=O)O2 (stereo partly drawn) | 91.7%
Cc1ccc(Cc2cnc(NC(=O)c3ccc(/C=C4\SC(=S)N(C)C4=O)cc3)s2)cc1 | 24.4%
CC(=O)Nc1ccc(-n2cnc3cc(-c4ccc(O)cc4)ccc32)cc1C(F)(F)F | 43.8%
Cn1cc(NC(=O)c2cc(NC(=O)c3ccc(/C=C/c4ccccc4)cc3)cn2C)cc1C(=O)NCCCN1CCOCC1 | -78.6% (active)
